Among all 69,000 compounds or so, about 8,600 (12%) showed an effect of 50% or more. The sample as a whole holds a higher share of strong results than the screen did.
System: Plasmodium berghei
Assay: Screen against P. berghei liver stage (PbLuc), transformed with Luciferase, at 10uM
Format: functional, HepG2
Conditions: tested at 10 uM

Compound	INHIBITION
CC(=O)c1ccc(-n2c(C)cn(CCC(=O)NC(N)=O)c2=O)cc1	12.7%
Cc1cnn(CCNCC(=O)N2CCN(c3ccccc3)CC2)c1	-3.48%
CCOC(C)c1noc(CN2CCN(c3ccncc3)CC2)n1 (centres undefined)	81%
CNC(=O)N1CCc2nc(C(=O)Nc3cccnc3)sc2CC1	42.6%
Cc1cc(Nc2ccccn2)nc(C2CCCN(CCO)C2)n1 (centres undefined)	17.4%
COC[C@@]12CCO[C@@H]1CCN(Cc1ccccc1F)C2	23.5%
COCCn1cc(CC(=O)Nc2c(C)nn(C)c2C)c2ccccc21	37.8%
COCCNC(=O)C1(c2ccc(C)c(OC)c2)CCCC1	21.5%
CN(C)c1ncc(-c2ccc(F)cc2)c(C2CNCCO2)n1 (centres undefined)	15.1%
O=C(c1ccoc1)N1CC[C@@H]2O[C@@H](COCC3CCOCC3)CC[C@@H]21	38.1%
CC(C)NC(=O)c1cc2c(c3ccccc3n2C)n1C(=O)N(C)C	36.9%
O=C(NCc1cc(C2CC2)n(C2CCCC2)n1)C1CC1	44.4%
O=C(CCO)N1C[C@H]2CN(c3ccccc3)C(=O)[C@H]2C1	-73.8%
CC(C)Oc1ncccc1CNC(=O)NC(C)c1cccs1 (centres undefined)	43.6%
O=C(c1cc(C2CC2)on1)N1CCCC(n2cccn2)C1 (centres undefined)	27.65%
CCN1C(=O)C(C)(C)c2cc(NC(=O)c3ccn(CC)n3)ccc21	-42.9%
CN(CCC#N)C(=O)CN1CCCC1c1cccs1 (centres undefined)	-85%
COc1ncc(NS(=O)(=O)c2ccc(OC)c(C)c2)c(OC)n1	69.6%
CC(=O)Nc1nc(C2CCN(C(=O)C3CCC3)CC2)cs1	36.7%
CC1(C)CN(Cc2cc(C3CCCCC3)no2)CC[C@]1(C)O	47.7%
Cc1nc[nH]c1CN(Cc1ccccc1)C1CC(C)(C)NC(C)(C)C1	6.785%
Cc1cccc(CC(=O)NC2CCN(C(=O)NC(C)(C)C)CC2)c1	-38.4%

Compound	INHIBITION
COc1ccc2c(ccn2CCC(=O)NCc2ccc(C(=O)O)cc2)c1	7.83%
Cc1noc(C)c1CN1CCN(Cc2nc(C3CC3)no2)CC1	72.2%
COC(=O)c1cccn1C1CCN(Cc2nc3ccccc3o2)CC1	15.6%
CN(Cc1ccsc1)C(=O)c1cc2c([nH]c1=O)CCC2	-9.6%
O=C1CO[C@@H]2CN(S(=O)(=O)c3ccccc3F)C[C@H]2N1	44.4%
Cc1ncc(C)c(N2CCC(Cc3ccc(Cl)cc3)(C(=O)O)CC2)n1	12.7%
Cc1cc(C2CCCN2C(=O)NCc2cccnc2)on1 (centres undefined)	55%
COc1ccc(C(C)NCc2c[nH]nc2C)cc1Br (centres undefined)	43.9%
Cc1csc(C2CCCCN2C(=O)c2cc(Cl)c[nH]2)n1 (centres undefined)	-19.4%
Cc1ccc(N2CCCN(C(=O)CCc3nccs3)CC2)nn1	3.73%
CC(c1cc(F)ccc1F)N(C)C(=O)NCc1ccnc(N(C)C)c1 (centres undefined)	21.6%
CC(=O)N1CCc2c(nc(N(C)C)nc2NCCCn2ccnc2C)C1	71.3%
CCSc1ccccc1C(=O)N(CCOC)Cc1ccoc1	25.1%
NC(=O)NC(=O)CCN1CCCC1c1cccc2c1OCCO2 (centres undefined)	27.7%
C[C@@H]1CN(CCCOc2ccc(F)cc2)CC[C@@]1(O)C1CCOCC1	7.24%
O=C(NC1CC1)c1ccnc(N2CCOC(c3ccc(Cl)cc3)C2)c1 (centres undefined)	67.7%
COc1cccc(-c2noc(C3CCN(CC4CCCCC4)C3)n2)c1 (centres undefined)	67.9%
COCC(O)CNC(=O)Nc1c(F)cc(F)cc1-c1ccccc1 (centres undefined)	1.19%
Cc1nn(C)c(N2CCOCC2)c1CNC1CCc2ccccc21 (centres undefined)	7.08%
COCc1cccc(NCc2cccnc2)c1	36.5%
O=C(CCOc1ccccc1F)N1CCCCC1Cn1cccn1 (centres undefined)	-21.5%
CCCOCCn1ncc(N2CCCC2)cc1=O	-49.2%

Compound	INHIBITION
COc1ccc(Cl)cc1NCC(=O)NCCNc1ncccn1	45.7%
O=C(NCCC(=O)N1CCCCCCC1)c1ccoc1	-18%
NC(=O)c1nc(CC(=O)Nc2cccc(C(F)(F)F)c2)no1	-14.8%
CCCNC(c1cccnc1)c1ccc(F)c(C)c1 (centres undefined)	-24.7%
Cc1cc(N2CCC(c3n[nH]c4nccnc34)CC2)ncn1	58.1%
COc1ccc(CN2CCC3(CC(=O)N(c4cncnc4)C3)C2)cc1 (centres undefined)	42.6%
CCN(CC)C(=O)CN(C)CCn1nc2ccccn2c1=O	-79.8%
COc1cccc(CN2CC(=O)N(c3ccccc3C)CC2C)c1OC (centres undefined)	17.8%
CCN(c1ccsc1C(=O)N1CCSCC1)S(=O)(=O)c1ccccc1	-27.5%
O=C(CO[C@@H]1CC[C@H]2[C@H]1OCCN2c1ncccn1)N1CCCC1	24.6%
FC(F)(F)C1CCc2nnc(CNCc3cccs3)n2C1 (centres undefined)	26%
COc1cc(OC)cc(C(=O)N(C)Cc2nnc3ccccn23)c1	-6.14%
CCn1ncc(NC(=O)CCn2ncc3c(Cl)cccc32)c1C	9.32%
CC1N(CC2CC2)C(=O)COC12CCN(C(=O)c1cccs1)CC2 (centres undefined)	74.8%
Cc1cc(-c2cnc(NC3CCCC3)nc2-c2ccoc2)on1	41.2%
CS(=O)(=O)NCc1cnc2n1CCN(Cc1ccsc1)CC2	30.1%
CCN(CC)c1ccc(C(=O)N2CCC(c3nc(C)no3)CC2)cn1	30.25%
CC(C)(C)c1cn(CC2CCCN(c3cnc4ccccc4n3)C2)nn1 (centres undefined)	89.6%
O[C@H]1CN(c2nc(-c3ccccc3)no2)C[C@@H]1N1CCOCC1	-22.7%
CCc1nnc2n1CCN(C(=O)CN(C)Cc1ccccc1)C2	20.1%
Cc1cc(NCCO)nc2[nH]nc(N)c12	26.7%
Cc1c(C(=O)NCCC2CN(C)CCO2)n(C)c2c(C)cccc12 (centres undefined)	33.4%

Compound	INHIBITION
COCCCC1CCCN(C(=O)CCc2csc(N)n2)C1 (centres undefined)	35.8%
Cc1cc(C)n(Cc2cc(C(=O)N3CCCC3c3ccccn3)n[nH]2)n1 (centres undefined)	39.7%
O=C(c1cnc(Cc2c(Cl)cccc2Cl)nc1O)N1CCNCC1	43.9%
Cc1cnc(N2CCCOC(CN3CCCCC3)C2)nc1 (centres undefined)	34.1%
CNc1cncc(C2CCCN2Cc2ccn(C)n2)n1 (centres undefined)	51.5%
Cc1nc(CC(=O)N2CCn3c(nnc3C(C)C)C2)cs1	18.15%
CO[C@@H]1CCC[C@@H](NC(=O)c2cccc(F)c2)[C@H]1O	28.2%
O=C(c1ccco1)N1CCOCC2(C1)CN(c1ccoc1)C(=O)CO2 (centres undefined)	-8.28%
NC(=O)N1Cc2nccn2CC(Cn2ncccc2=O)C1 (centres undefined)	61.9%
CCN(CC)Cc1cc(C(=O)N2CC(C)(C)[C@@](C)(O)C2)c(C)o1	35.7%
O=C(CCCOc1ccccc1F)NCCCC(=O)Nc1cn[nH]c1	51.7%
CCOc1ccc2[nH]c(=O)c(CN3CCCC3c3ccccn3)cc2c1 (centres undefined)	32.7%
CCOCCN1CCC(c2cncc(C)n2)CC1	10.155%
COc1ccc(S(=O)(=O)NCCCc2nnc3nc(C)cc(C)n23)cc1	74.6%
CCNC(=O)CCCC(=O)N1CCc2cc(Cl)cc(Cl)c2C1	-4.52%
O=C(Nc1cccnc1)[C@@H]1C[C@H]2OCC[C@H]2N(Cc2ccsc2)C1	-2.84%
CCNc1nnc(SC(C(=O)NCc2cccnc2)C(C)C)s1 (centres undefined)	-7.98%
O=C(c1ccc(F)cc1)N1CCN2C[C@H](Oc3cccnc3)C[C@H]2C1	44.2%
CSCCCN(CCN1CCOCC1)Cc1ccco1	45.8%
CCS(=O)(=O)c1ccccc1N1CCC(NC(=O)C2CC2)CC1	-9.37%
Cn1ncc2c(NC3CCSC3)nc(-c3ccncc3)nc21 (centres undefined)	61.6%
COc1cccc2c1OCC(NC(=O)NC1CCN(C3CC3)CC1)C2 (centres undefined)	-3.16%

Compound	INHIBITION
CC(C)CN1CCC(NC(C)c2ccccc2-n2cccn2)CC1 (centres undefined)	89.1%
O=C1CCC2(CCCO2)CCN1Cc1noc(C2CCCC2)n1 (centres undefined)	26.7%
O=C(CSCC1CC1)N1C[C@H]2CC[C@@H](C1)N(Cc1ccccn1)C2=O	17%
COCC(=O)NC(c1ccc(Cl)cc1)C(F)(F)F (centres undefined)	-21.8%
COc1ccc(C(=O)N2CCCC(NC(=O)C(C)C)C2)c(O)c1 (centres undefined)	-9.19%
CCc1noc(CS(=O)(=O)C/C=C/c2ccccc2)n1	12.4%
Cc1ccn(-c2ccccc2NCc2ncc[nH]2)n1	7.9%
c1ccc(COCCN2CCc3[nH]cnc3C2c2ccoc2)cc1 (centres undefined)	9.63%
CC(=O)Nc1nc(C(=O)N2CCCC(n3nc(C)nc3C)C2)cs1 (centres undefined)	53.9%
CC(CN1CCOCC1)n1cncc1-c1cnn(Cc2ccccc2)c1 (centres undefined)	-3.135%
CN(CCc1ccccn1)C(=O)c1cn2c(n1)CNCC2	66.5%
Clc1cc(Cl)cc(OCCN2CCC(n3cncn3)CC2)c1	62.4%
COc1ccc(Cl)cc1C(C(=O)O)N(C)Cc1ccon1 (centres undefined)	-73.6%
Cc1nc[nH]c1-c1nccn1-c1cccc(CN2CCCC2)c1	53%
CCOCC1CN(Cc2cnn(C)c2)Cc2cnn(C)c21 (centres undefined)	35.7%
O=C(C1CCOCC1)N1CC[C@@H](O)[C@@H]1Cc1ccncc1	-2.35%
Cc1nc(CN2CCO[C@@H]3CN(Cc4ccccn4)CC[C@@H]3C2)cs1	42.3%
CCS(=O)(=O)NCCCNCc1c(C)nn(C)c1N(C)C	23.25%
CC(CNC(=O)c1cnc[nH]1)Oc1ccc(Cl)cc1 (centres undefined)	20.9%
O=C(c1cnc(Nc2ccccc2)nc1)N1CCCC2(CCNC2)C1 (centres undefined)	58.1%
Cc1cn2nc(N3CCCC3Cn3cccn3)sc2n1 (centres undefined)	-12.1%

From ChEMBL document CHEMBL4513216, “Probing the Open Global Health Chemical Diversity Library for Multistage-Active Starting Points for Next-Generation Antimalarials” (ACS Infect Dis, 2020)
